This is part of a sample that, as a whole, favours compounds with a hit. Of some 83,000 tested, about 20% had one in any assay.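 Each cell line was grown in a 96-well plate and treated with one concentration of compound for 48 hours. Values below 10 were considered active.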 Values without a mark were called inactive. Active and inactive are the calls of the source.

Among the test systems are HCT-15 colon; HT29 colon; SNB-75 CNS; SNB-19 CNS; U251 CNS; PC-3 prostate; SK-MEL-5 melanoma; UACC-62 melanoma; LOX IMVI melanoma; SK-MEL-28 melanoma.
Common to all, as to test: NCI-60 one-dose screen, 48 h (100 = growth as untreated, 0 = no growth, -100 = all killed)
Holding throughout (conditions): 10 µM unless noted

As to `C/C(=N/O)c1ccc(NC(=O)Cn2nc(-c3ccc(Cl)cc3)nc2N)cc1`, the growth with HCT-15 colon was 114%; in the assay on HT29 colon it was 86.8%; in the assay on SNB-75 CNS, 87.3%; in the assay on SNB-19 CNS, 89.1%; in the assay on U251 CNS, 90.3%; in the assay with PC-3 prostate, 71.8%. Also, the growth is 98.1% in the assay on SK-MEL-5 melanoma, 91.8% with UACC-62 melanoma, 97% in the assay with LOX IMVI melanoma and 114% with SK-MEL-28 melanoma.
Regarding `Cc1ccc2c(c1)Nc1ccc(C)cc1C2(C)C`, the growth in the assay with HCT-15 colon is 96%; with HT29 colon it was 79%; in the assay with SNB-75 CNS, 83.9%; in the assay with SNB-19 CNS, 115%; with U251 CNS, 100%; in the assay with PC-3 prostate it was 90.6%. The growth with SK-MEL-5 melanoma is 97.9%; in the assay on UACC-62 melanoma, 100%; in the assay with LOX IMVI melanoma it was 101%; in the assay on SK-MEL-28 melanoma, 105%.
For the compound `O=C(NCCNc1nccc(-c2c(-c3cccc(O)c3)nc3sccn23)n1)c1ccc(N2CCOCC2)c(C(F)(F)F)c1`, the growth is 80.1% in the assay with HCT-15 colon; 68.6% in the assay with HT29 colon; 58% in the assay on SNB-75 CNS; 107% in the assay on SNB-19 CNS; 82% in the assay with U251 CNS; 56.6% in the assay on PC-3 prostate. Further, the growth was 40% in the assay with SK-MEL-5 melanoma, 5.88% (active) in the assay on UACC-62 melanoma, 42.2% in the assay on LOX IMVI melanoma and 42.8% with SK-MEL-28 melanoma.
As to `C#C[C@@]1(O)[C@@H](CO)O[C@@H](n2cc(Br)c3c(Cl)ccnc32)[C@@H]1O`, the growth is 8.13% (active) with HCT-15 colon; 12.2% in the assay on HT29 colon; 35.9% in the assay with SNB-75 CNS; 37.1% with SNB-19 CNS; 70.9% with U251 CNS; -25.7% (active) in the assay on PC-3 prostate. Also, the growth with SK-MEL-5 melanoma is 73.7%; in the assay on UACC-62 melanoma, 68%; in the assay with LOX IMVI melanoma, -34% (active); with SK-MEL-28 melanoma, 98.9%.
For `O=C(Nc1ccc(-n2cc(-c3ccncc3)c(-c3ccc(O)c(Cl)c3)n2)cc1)c1cc(Cl)cc(Cl)c1`, the growth with HCT-15 colon is 11.2%; in the assay on HT29 colon it was -19.5% (active); in the assay on SNB-75 CNS, 60.6%; in the assay with SNB-19 CNS, 50%; with U251 CNS, 26.8%; with PC-3 prostate, 35.6%. The growth in the assay with SK-MEL-5 melanoma is 2.65% (active); in the assay on UACC-62 melanoma it was 65.9%; in the assay with LOX IMVI melanoma, 1.16% (active); with SK-MEL-28 melanoma, 53.4%.
Take `Nc1ncnc2c1c(-c1ccc(Oc3ccccc3)cc1)nn2C[C@H]1SSC[C@H]1O`: the growth in the assay with HCT-15 colon was 26.6%; with HT29 colon, -59.1% (active); with SNB-75 CNS it was 3.26% (active); in the assay with SNB-19 CNS, 45.9%; with U251 CNS, 21.1%; in the assay on PC-3 prostate it was 50.7%. The growth in the assay with SK-MEL-5 melanoma was -92.5% (active); in the assay with UACC-62 melanoma, -48.8% (active); in the assay on LOX IMVI melanoma it was -57.7% (active); in the assay with SK-MEL-28 melanoma it was -16.3% (active).
For `O=C(Nc1ccc(F)cc1)Nc1ccc(Br)c(C(F)(F)F)c1`, the growth with HCT-15 colon is 8.12% (active); with HT29 colon it was 6.61% (active); with SNB-75 CNS, 22.2%; in the assay on SNB-19 CNS, 19.8%; in the assay with U251 CNS, 11.6%; in the assay with PC-3 prostate, 4.68% (active). The growth in the assay with SK-MEL-5 melanoma is 4.53% (active); in the assay on UACC-62 melanoma it was 21.7%; in the assay on LOX IMVI melanoma it was -16.7% (active); with SK-MEL-28 melanoma it was 20.8%.
On to `CCOC(=O)c1cnc2c(OC)ccc(OC)c2c1Cl`, for which the growth is 107% with HCT-15 colon; 117% with HT29 colon; 82.7% with SNB-75 CNS; 114% in the assay on SNB-19 CNS; 109% in the assay on U251 CNS; 93.6% in the assay on PC-3 prostate. Further, the growth in the assay on SK-MEL-5 melanoma is 107%; in the assay on UACC-62 melanoma, 109%; with LOX IMVI melanoma it was 91.1%; in the assay on SK-MEL-28 melanoma it was 120%.
`Nn1c(CN2CCN(c3cc4c(cc3F)c(=O)c(C(=O)O)cn4C3CC3)CC2)n[nH]c1=S`: the growth with HCT-15 colon was 106%; in the assay with HT29 colon, 97.8%; in the assay on SNB-75 CNS, 86.4%; in the assay on SNB-19 CNS, 99.6%; with U251 CNS it was 112%; in the assay on PC-3 prostate it was 105%. In addition, the growth in the assay with SK-MEL-5 melanoma is 97.5%; in the assay with UACC-62 melanoma, 93.9%; with LOX IMVI melanoma it was 103%; in the assay on SK-MEL-28 melanoma, 109%.
For the compound `COc1cc2c(/C=C3/C(=O)Nc4ccc(O)cc43)c(Cl)n(Cc3cc(OC)c(OC)c(OC)c3)c2cc1C`, the growth with HCT-15 colon was 38.1%; in the assay with HT29 colon, 10.4%; in the assay on SNB-75 CNS, 32.2%; in the assay on SNB-19 CNS, 20.2%; in the assay with U251 CNS it was 32.2%; with PC-3 prostate it was 11.3%. Also, the growth in the assay with SK-MEL-5 melanoma is -64.5% (active); in the assay on UACC-62 melanoma, 36.6%; in the assay on LOX IMVI melanoma it was 39.7%; in the assay on SK-MEL-28 melanoma, 45.2%.
Take `COc1cc(C(=O)NNC(=O)c2ccccc2C(=O)O)cc(OC)c1OC`: the growth with HCT-15 colon was 31.8%; with HT29 colon it was 20.8%; with SNB-75 CNS, 86.3%; with SNB-19 CNS it was 49.6%; with U251 CNS, 39.7%; with PC-3 prostate, 54.7%. In addition, the growth in the assay with SK-MEL-5 melanoma is 38.2%; in the assay on UACC-62 melanoma it was 39.8%; in the assay on LOX IMVI melanoma, 16.9%; in the assay on SK-MEL-28 melanoma, 75.6%.
As to `Cc1nssc1=S`, the growth in the assay with HCT-15 colon is 104%; with HT29 colon it was 102%; in the assay with SNB-75 CNS, 92.3%; with SNB-19 CNS, 96.5%; in the assay with U251 CNS it was 102%; with PC-3 prostate, 88.2%. The growth in the assay on SK-MEL-5 melanoma was 108%; in the assay on UACC-62 melanoma, 104%; in the assay with LOX IMVI melanoma, 89.4%; in the assay on SK-MEL-28 melanoma, 101%.
Turning to `CC(C)(CCN=C(N)Nc1ccccn1)c1ccc(C(F)(F)F)cc1`, the growth was 9.42% (active) with HCT-15 colon; -14.8% (active) in the assay on HT29 colon; 48.3% with SNB-75 CNS; 37.2% in the assay on SNB-19 CNS; -17% (active) in the assay with U251 CNS; 19.7% with PC-3 prostate. For the same compound, the growth with SK-MEL-5 melanoma was -91.4% (active); in the assay with UACC-62 melanoma it was -2.3% (active); with LOX IMVI melanoma, 5.15% (active); in the assay on SK-MEL-28 melanoma it was -30.9% (active).

(Values after PubChem BioAssay (NCI).)
